# Screens as filed in PubChem BioAssay.
# The list is not random: actives were taken first. Their share in the collection is about 7.5%.
# Rab9 prom act: activators of Rab9 promoter; Huh7 Rab9 promoter-luciferase reporter, luminescence, 24 h; Potency, µM (titrated, usually from 9.22 µM), inactives show at the highest dose activation, negative = inhibition, hits mostly activators; 2.8% of 320,000 active; AID 485297; also: % of control where 0% means no effect; nearly all actives have a fitted effect of over 60% in size
#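 Huh7 cells stably carrying a Rab9 promoter-luciferase reporter, 1500 cells per well in OP-MEM I with 10% FBS, treated with compound 24 hours at 37C. Luciferase activity read by luminescence after 10 minutes with Amplite reagent.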
# NPC1 promoter act: activators of NPC1 promoter; Huh7 NPC1 promoter luciferase reporter, 24 h; Potency, µM (highest dose often 9.22 µM), inactives show at the top dose activation, usual class: activators; 2.4% of 320,000 active; also: % of control where 0% means no effect; nearly all actives have a fitted effect of over 60% in size
#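 NPC1 promoter–luciferase Huh7 cells; 24 h compound; luminescence.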
# FLuc modulator: counter-screen for miR-21 project: firefly luciferase inhibitors or activators; AID 588342; purified FLuc, Km substrates, luminescence inhibition; 6.9% of 360,000 active; P08659; Potency, µM (titrated, usually from 57.5 µM), for the others: at the top dose activity change, negative = inhibition, usual class: inhibitors;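 also: plate controls were vehicle for no effect and reference inhibitor for full effect; nearly all actives have a fitted effect of over 55% in size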
# Target sequence (P08659 whole entry, looked up): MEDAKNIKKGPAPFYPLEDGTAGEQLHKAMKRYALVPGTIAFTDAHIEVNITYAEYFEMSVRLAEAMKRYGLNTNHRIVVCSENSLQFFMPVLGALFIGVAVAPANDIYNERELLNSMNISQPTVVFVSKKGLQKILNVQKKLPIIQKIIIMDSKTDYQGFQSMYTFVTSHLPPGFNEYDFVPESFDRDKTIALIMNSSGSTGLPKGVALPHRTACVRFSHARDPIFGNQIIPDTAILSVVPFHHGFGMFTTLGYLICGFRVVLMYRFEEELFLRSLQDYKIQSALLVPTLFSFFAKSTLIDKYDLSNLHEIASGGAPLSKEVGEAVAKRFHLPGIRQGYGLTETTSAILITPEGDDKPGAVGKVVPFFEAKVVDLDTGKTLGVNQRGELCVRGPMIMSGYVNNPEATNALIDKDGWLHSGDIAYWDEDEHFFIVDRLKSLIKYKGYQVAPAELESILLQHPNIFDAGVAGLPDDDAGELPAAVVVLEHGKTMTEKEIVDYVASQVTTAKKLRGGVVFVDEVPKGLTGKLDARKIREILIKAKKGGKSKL
#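 Biochemical qHTS of compounds, final roughly 60 µM downward over six points, against 10 nM purified firefly luciferase using Km concentrations of substrates (10 uM D-luciferin, 10 uM ATP) in Tris acetate pH 7.5 buffer; luminescence output.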
# ELG1 genotoxic: inducers of genotoxicity in HEK293T ELG1-luciferase cells; HEK293T ELG1-luciferase reporter, luminescence, 16 h; Potency, µM (highest dose often 46 µM), for the others: at the highest dose activity change, positive = activation, most hits filed as activators; 1.3% of 330,000 active; AID 504466; also: % of control where 0% means no effect; nearly all actives have a fitted effect of over 60% in size
#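 DMSO vehicle served as control against compound-treated ELG1-luciferase HEK293T cells; exposure lasted 16 hr at 37 °C and 5% CO2, followed by ONE-Glo luminescence detection after 30 min.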
# SMN2 splice up: SMN2 splice variant enhancement. HEK293 SMN2-luciferase splicing reporter, luminescence, 30-36 h. Potency, µM (series often up to 46.1 µM), for the others: at the highest dose activity change, positive = activation, actives largely listed as activators. 2.8% of 210,000 active. AID 1458; also: % of control where 0% means no effect; nearly all actives have a fitted effect of over 55% in size
#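 HEK293 cells carry an SMN2 minigene-luciferase reporter in which exon 7 inclusion puts luciferase in frame. Cells were seeded at 2000 cells/well, attached for 10-12 hours, then exposed to compounds for 30-36 hours at 37C before ONE-Glo luminescence.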
# Active calls of the source: *; ? = inconclusive; nt = no result shown; [ ] = remark or other dose. Calls follow the shape of the dose curve; as a rule, active = well fitted curve in the direction sought with a large enough effect; inconclusive = small, poorly fitted or top-dose-only effect, or another doubt; inactive = no such curve, though single readings can be large; an effect the other way counts as inactive or inconclusive. Potency is read from the fitted curve at half-maximal effect.
SMILES,Rab9 prom act,NPC1 promoter act,FLuc modulator,ELG1 genotoxic,SMN2 splice up
O=C(Nc1nnc(SCc2ccc(F)cc2)s1)c1cnccn1,0%,1%,-15%,0%,-6%
O=C(OCc1nc2ccccc2s1)c1cccc(S(=O)(=O)N2CCOCC2)c1,9%,8%,8.5µM*,?,12%
Cc1ccccc1OCC(O)Cn1nnc2ccccc21 (configuration not stated),3.5µM*,?,21µM*,?,11µM*
COc1ccc2nc(-c3ccccc3)cc(OC)c2c1,20%,18%,12µM*,?,?
Brc1cccc(-c2nnn3c2nc(NCc2ccc4c(c2)OCO4)c2ccccc23)c1,nt,nt,-8%,nt,14µM*
COc1ccc(NC(=O)c2ccc(-n3nc(C)cc3C)cc2)cc1OC,18%,-2%,15µM*,0%,-21%
Cc1ccc(NC(=O)C2COc3ccccc3O2)cc1 (configuration not stated),3.5µM*,2.8µM*,24µM*,?,nt
CCCCc1nc2cc(C(=O)N3CCC(O)CC3)ccc2o1,2µM*,1.6µM*,11µM*,?,nt
CCOC(=O)C1CCN(S(=O)(=O)c2csc(C(N)=O)c2)CC1,-4%,-4%,1%,-4%,nt
O=C(NC(=S)NNC(=O)c1ccccc1O)c1ccco1,1%,4%,21µM*,1%,-9%
O=C(O)/C=C/c1cccc(NC(=O)Nc2ccc([N+](=O)[O-])cc2)c1,5%,-5%,7.6µM*,0%,nt
C=C1N(c2ccccc2)C(=O)OC1(C)C,2%,1%,1%,-1%,5%
COc1ccccc1-n1cnc2cc(NCc3ccccn3)ccc21,16%,-3%,15µM*,10%,11%
N#Cc1c(C#N)c(-c2ccccc2)n(-c2ccccc2)c1N,-3%,1%,-2%,-3%,-30%
CCCC(=O)Nn1cnc2c(c1=O)C1(CCCCC1)Cc1ccccc1-2,-1%,-2%,-17%[2.3 µM],-2%,-2%
CCC(=O)c1ccc(OCc2ccccc2)c(OC)c1,?,?,?,?,14µM*
CN(C)S(=O)(=O)c1cccc(C(=O)Nc2ccc(C(=O)Nc3cccc(S(N)(=O)=O)c3)cc2)c1,nt,nt,nt,-1%,nt
CC(C)NC(=O)COC(=O)c1ccc(O)cc1,-2%,0%,4%,0%,-12%
N#Cc1c(N)nc2c(c1-c1ccc3c(c1)OCO3)CCc1ccccc1-2,-7%,-2%,2%,12%,?
O=C(CSc1n[nH]c(=O)[nH]c1=O)NC1CC1,2%,6%,4%,-1%,1%
CC1CC1C(=O)OCC(=O)N(C)CC(=O)Nc1ccc(F)cc1 (configuration not stated),nt,nt,nt,1%,nt
CCc1ccc(NC(=O)CSc2ccc(-c3ccco3)nn2)cc1,0%,-3%,?,-2%,-27%
CC1(C)CC(NC(=O)c2cc([N+](=O)[O-])cc([N+](=O)[O-])c2)CC(C)(C)N1,4%,3%,-4%,-5%,nt
Clc1ccccc1-c1ccc(CN2CCN(c3ccccc3)CC2)o1,-1%,0%,-9%,-2%,7%
CC(=O)Nc1nnc(SCc2cccc(F)c2)s1,20%,15%,-10%,?,nt
SMILES,Rab9 prom act,NPC1 promoter act,FLuc modulator,ELG1 genotoxic,SMN2 splice up
CC1=NN(C(N)=S)C(=O)C1N=Nc1cccc(Cl)c1C (configuration not stated),3.5µM*,?,11µM*,7%,nt
c1ccc(CN2CCN(c3cnc4ccccc4n3)CC2)cc1,?,?,19µM*,?,nt
O=C(CSc1nnnn1-c1ccc2c(c1)OCCO2)OC1CCCCC1,-6%,0%,?,0%,3%
Cc1cc(N/N=C/c2ccc(Cl)cc2)nc(NCc2ccccc2)n1,-1%,-3%,15µM*,-3%,-30%
Cc1ccc(S(=O)(=O)CCc2ccccn2)cc1,-1%,0%,0%,1%,18%
CC(=O)Nc1ccccc1C(=O)C(=O)Nc1ccc(F)c(Cl)c1,3.2µM*,4µM*,3%,?,nt
COc1ccc(NC(=O)CSc2nnc(NC(=O)c3ccc(S(=O)(=O)N4CCOCC4)cc3)s2)cc1,8%,13%,2.7µM*,?,?
N#Cc1nc(Cc2cccc3ccccc23)oc1NCCN1CCOCC1,0%,-2%,-2%,-5%,58%
O=C(CSc1nnc(SCc2ccccc2)s1)N/N=C/c1ccc(C(=O)O)cc1,-1%,-4%,2.4µM*,-4%,nt
COc1cc(/C=N/NC(=S)Nc2cccc(S(=O)(=O)N(C)C)c2)ccc1O,0%,-3%,2.7µM*,1%,21%
Cc1ccc(CSc2nnc(SCC(=O)N/N=C/c3ccc(C(=O)O)cc3)s2)cc1,-1%,-2%,0.24µM*,6%,nt
CC(C)Cc1nnc(NC(=O)C2=COCCO2)s1,?,?,17µM*,?,nt
Cc1ccnc(NC(=O)CCC(=O)N(CC(=O)NCCc2ccccc2)Cc2ccco2)c1,-2%,0%,-2%,-1%,6%
COc1ccccc1CN1CCN(Cc2nc(-c3cccs3)no2)CC1,20%,14%,?,9%,nt
O=C1N/C(=N/S(=O)(=O)Cc2ccccc2)S/C1=C/c1ccc2c(c1)OCO2,-5%,-2%,27µM*,-2%,nt
O=S(=O)(c1cccc2cccnc12)N1CCN(Cc2ccc3c(c2)OCO3)CC1,-4%,1%,-1%,0%,-8%
CC1CCC/C(=N/Nc2nc3ccccc3s2)C1 (configuration not stated),3.5µM*,22%,0.85µM*,?,11µM*
CC(C)c1ccc(/C=N/N2CCCCC2)cc1,3.2µM*,21%,1.5µM*,?,?
COc1cccc(/C=N/NC(=O)CNC(=O)C(c2ccccc2)c2ccccc2)c1O,-7%,-36%,4.8µM*,?,nt
CCCCOc1ccc(C(=O)NCC(=O)N(C)CC(=O)Nc2ccc(N3CCOCC3)cc2)cc1,-2%,-4%,?,-3%,nt
Cc1cc(C)nc(NC(=O)Nc2ccc3c(c2)OCO3)c1,0.56µM*,0.71µM*,?,?,2.5µM*
Cc1cccc(NC(=O)N2CCN(Cc3ccccc3)CC2)c1,20%,21%,17µM*,10%,18%
O=C(NCCc1ccccc1)c1ccc2c(=O)[nH]c3c(C(=O)NCC4CCCO4)sc(=S)n3c2c1 (configuration not stated),4%,3%,?,0%,nt
Cc1cc(C(=O)COC(=O)c2ccc3c(c2)NC(=O)CS3)c(C)n1CC1CCCO1 (configuration not stated),-4%,-5%,15µM*,-1%,-13%
Cc1sc(N)c(C#N)c1C,-5%,-2%,-1%,-1%,13%
CSc1ncccc1C(=O)OCc1ccccc1,?,20%,19µM*,?,1%
